Data taken from PubChem BioAssay (Tox21).
Records with an inconclusive call do not appear. Calls of active or inactive are those of the source. Unless noted, calls come from the whole dose curve.

How the values were obtained:
[1] = qHTS assay to identify small molecule agonists of the peroxisome proliferator-activated receptor delta (PPARd) signaling pathway - cell viability counter screen (AID 743211; active = well fitted curve in the direction sought with a large enough effect in the repeat runs; an effect the other way counts as inactive or inconclusive; note: nearly all actives have a fitted effect of over 55% in size)
Procedure, shortened: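 Multiplexed format: after the 2 h room-temperature LiveBLAzer B/G FRET step, CellTiter-Glo was added to the same wells. Luminescence after 30 min gave cell viability; compound exposure was 17 h at 37C.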

[2] = target: Peroxisome proliferator-activated receptor delta (Homo sapiens) (UniProt Q03181); experiment: qHTS assay to identify small molecule agonists of the peroxisome proliferator-activated receptor delta (PPARd) signaling pathway (AID 743212)
Procedure, shortened: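 HEK293H UAS-bla reporter cells, human PPARd system; compounds delivered in DMSO after 5 h plating, then at 37 C. Beta-lactamase FRET read, 2 h RT substrate step.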

[3] = qHTS assay to identify small molecule antagonists of the peroxisome proliferator-activated receptor delta (PPARd) signaling pathway - cell viability counter screen (AID 743213; active = well fitted curve in the direction sought with a large enough effect in the repeat runs; an effect the other way counts as inactive or inconclusive; note: nearly all actives have a fitted effect of over 50% in size)
Procedure, shortened: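 In this counter screen, HEK293H cells carrying a UAS-beta-lactamase reporter are co-treated with test compounds and 300 nM L165041 (final) for 17 h at 37 C; cell viability is quantified by CellTiter-Glo luminescence.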

[4] = qHTS assay to identify small molecule agonists of the farnesoid-X-receptor (FXR) signaling pathway - cell viability counter screen (AID 743218; active = well fitted curve in the direction sought with a large enough effect in the repeat runs; an effect the other way counts as inactive or inconclusive; note: nearly all actives have a fitted effect of over 45% in size)
Procedure, shortened: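 After 16 h at 37 C with test compounds, FXR-bla HEK 293T cells were given LiveBLAzer B/G substrate for 2 h at RT and then CellTiter-Glo; luminescence was taken after 30 min.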

[5] = qHTS assay to identify small molecule antagonists of the farnesoid-X-receptor (FXR) signaling pathway - cell viability counter screen (AID 743221; active = well fitted cell-killing curve with a large enough effect in the repeat runs, not every such curve was filed as active; note: nearly all actives have a fitted effect of over 50% in size)
Procedure, shortened: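 CellTiter-Glo, 30 min RT, luminescence; same wells as the LiveBLAzer FRET read. Cells: FXR-UAS-bla HEK 293T. Treatment: compound with chenodeoxycholic acid 50 uM final, 16 h at 37 C.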

[6] = target: Vitamin D3 receptor (Homo sapiens) (UniProt P11473); experiment: qHTS assay to identify small molecule agonists of the vitamin D receptor (VDR) signaling pathway (AID 743222)
Procedure, shortened: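 VDR-bla cells were seeded, left 4 h, treated with compounds in DMSO for 16 h, incubated 2 h at RT with B/G FRET substrate, and read for fluorescence.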

[7] = target: Vitamin D3 receptor (Homo sapiens) (UniProt P11473); experiment: qHTS assay to identify small molecule antagonists of the vitamin D receptor (VDR) signaling pathway (AID 743223; active = well fitted inhibition curve with a large enough effect in the signal ratio in the repeat runs, not every such curve was filed as active; the % refers to the signal ratio)
Procedure, shortened: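 After VDR-bla cells are plated and left 4 h at 37C, DMSO-dissolved compounds and 3 nM (final) calcitriol agonist are added. Incubation continues 16 h at 37C; FRET beta-lactamase substrate then develops 2 h at room temperature.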

[8] = qHTS assay to identify small molecule agonists of the vitamin D receptor (VDR) signaling pathway - cell viability counter screen (AID 743224; active = well fitted curve in the direction sought with a large enough effect in the repeat runs; an effect the other way counts as inactive or inconclusive; note: series mostly up to about 63 µM; nearly all actives have a fitted effect of over 50% in size)
Procedure, shortened: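 Here cell health was gauged by luminescent ATP detection (CellTiter-Glo, 30 min RT) in VDR-bla cells that had been incubated with test compounds for 16 h at 37C and 5% CO2.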

[9] = qHTS assay to identify small molecule antagonists of the vitamin D receptor (VDR) signaling pathway - cell viability counter screen (AID 743225; active = well fitted curve in the direction sought with a large enough effect in the repeat runs; an effect the other way counts as inactive or inconclusive; note: nearly all actives have a fitted effect of over 50% in size)
Procedure, shortened: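 Cytotoxicity toward the VDR-bla HEK 293T line was scored by ATP-based CellTiter-Glo luminescence, read in the wells already used for the beta-lactamase readout after 16 h compound treatment under 3 nM 1-alpha,25-dihydroxyvitamin D3 stimulation.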

[10] = qHTS assay to identify small molecule agonists of the NFkB signaling pathway (AID 1159509; active = well fitted curve in the direction sought with a large enough effect in the signal ratio in the repeat runs, not every such curve was filed as active; the % refers to the signal ratio; note: series mostly up to about 61 µM)
Procedure, shortened: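 After overnight attachment, reporter cells received test compounds, DMSO or positive controls and were incubated 5 hr at 37 C. FRET substrate was then added for 1.5 hr at room temperature before dual-emission fluorescence reading.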

[11] = qHTS assay to identify small molecule agonists of the NFkB signaling pathway - cell viability counter screen (AID 1159515); note: series mostly up to about 61 µM; nearly all actives have a fitted effect of over 55% in size
Procedure, shortened: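 5 hr compound treatment of NFkB-bla ME-180 cells (2,000/well, seeded overnight beforehand), followed by reporter substrate for 1.5 hr. CellTiter-Glo added afterward; luminescence after 30 min RT.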

[12] = qHTS assay to identify small molecule agonists of the endoplasmic reticulum stress response signaling pathway (AID 1159516; active = well fitted activation curve with a large enough effect in the signal ratio in the repeat runs, not every such curve was filed as active; the % refers to the signal ratio)
Procedure, shortened: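 Reporter HeLa cells (ESRE-beta-lactamase) underwent 5 hr compound incubation at 37 C and 5% CO2 in quantitative HTS format. Detection followed 2 hr of FRET substrate loading at room temperature.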

[13] = qHTS assay to identify small molecule agonists of the endoplasmic reticulum stress response signaling pathway - cell viability counter screen (AID 1159517)
Procedure, shortened: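 Cells, HeLa ESRE-bla; density, 1,500/well; dosing, 5 hr at 37 C, 5% CO2; readout, CellTiter-Glo luminescence after 30 min RT.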

[14] = qHTS assay to identify small molecule antagonists of the retinoid-related orphan receptor gamma (ROR-gamma) signaling pathway - cell viability counter screen (AID 1159520; active = well fitted curve in the direction sought with a large enough effect in the repeat runs; an effect the other way counts as inactive or inconclusive; note: nearly all actives have a fitted effect of over 50% in size)
Procedure, shortened: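 Cytotoxicity was read from cellular ATP (CellTiter-Glo luminescence) after 16 hr at 37 C with 1 uM doxycycline induction. The inducer was added 2 hr after compound transfer to Tet-on ROR gamma CHO cells.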

[15] = target: Nuclear receptor ROR-gamma (Homo sapiens) (UniProt P51449); experiment: qHTS assay to identify small molecule antagonists of the retinoid-related orphan receptor gamma (ROR-gamma) signaling pathway (AID 1159521; active = well fitted curve in the direction sought with a large enough effect in the repeat runs; an effect the other way counts as inactive or inconclusive)
Procedure, shortened: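 Readout: ONE-Glo luciferase luminescence, 30 min at room temperature. System: Tet-on RORγ CHO, RORE-LUC. Sequence: compound 2 h, doxycycline 1 uM final, 16 h at 37 C.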

[16] = qHTS assay to identify small molecule agonists of the AP-1 signaling pathway - cell viability counter screen (AID 1159525); note: nearly all actives have a fitted effect of over 55% in size
Procedure, shortened: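 Luminescent ATP readout (Cell Titer Glo, 30 min RT), normalised to DMSO and tetra n-octyl ammonium bromide controls. Cells were ME-180 AP-1-bla in 0.5% dialyzed FBS Opti-MEM, with a 5 h, 37 °C compound exposure.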

[17] = qHTS assay to identify small molecule agonists of the AP-1 signaling pathway (AID 1159526)
[18] = target: Peroxisome proliferator-activated receptor delta (Homo sapiens) (UniProt Q03181); experiment: qHTS assay to identify small molecule antagonists of the peroxisome proliferator-activated receptor delta (PPARd) signaling pathway (AID 743215; active = well fitted inhibition curve with a large enough effect in the signal ratio in the repeat runs, not every such curve was filed as active; the % refers to the signal ratio;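 note: cells stimulated with agonist L165041 at 300 nM final during compound exposure; series mostly up to about 62 µM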)
Procedure, shortened: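 With L165041 present at 300 nM final, compounds were incubated 17 h at 37 C on PPARd UAS-bla HEK293H cells. A FRET-based beta-lactamase substrate was then applied for 2 h at room temperature and fluorescence intensity recorded.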

[19] = target: Bile acid receptor (Homo sapiens) (UniProt Q96RI1); experiment: qHTS assay to identify small molecule antagonists of the farnesoid-X-receptor (FXR) signaling pathway (AID 743217; active = well fitted inhibition curve with a large enough effect in the signal ratio in the repeat runs, not every such curve was filed as active; the % refers to the signal ratio)
Procedure, shortened: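 In this cell-based antagonist screen, inhibition of CDCA-driven (50 uM final) UAS-beta-lactamase expression in HEK 293T cells was measured by FRET fluorescence following 16 h compound exposure at 37 °C.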

[20] = target: Bile acid receptor (Homo sapiens) (UniProt Q96RI1); experiment: qHTS assay to identify small molecule agonists of the farnesoid-X-receptor (FXR) signaling pathway (AID 743220; active = well fitted activation curve with a large enough effect in the signal ratio in the repeat runs, not every such curve was filed as active; the % refers to the signal ratio)
Procedure, shortened: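 Beta-lactamase reporter under UAS control in GeneBLAzer FXR HEK 293T cells (5000/well) measured with LiveBLAzer FRET substrate after 2 h at room temperature. Compound exposure lasted 16 h at 37C.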

Measured: Potency

Vitamin D3 receptor (Homo sapiens), sequence (P11473 whole entry, looked up): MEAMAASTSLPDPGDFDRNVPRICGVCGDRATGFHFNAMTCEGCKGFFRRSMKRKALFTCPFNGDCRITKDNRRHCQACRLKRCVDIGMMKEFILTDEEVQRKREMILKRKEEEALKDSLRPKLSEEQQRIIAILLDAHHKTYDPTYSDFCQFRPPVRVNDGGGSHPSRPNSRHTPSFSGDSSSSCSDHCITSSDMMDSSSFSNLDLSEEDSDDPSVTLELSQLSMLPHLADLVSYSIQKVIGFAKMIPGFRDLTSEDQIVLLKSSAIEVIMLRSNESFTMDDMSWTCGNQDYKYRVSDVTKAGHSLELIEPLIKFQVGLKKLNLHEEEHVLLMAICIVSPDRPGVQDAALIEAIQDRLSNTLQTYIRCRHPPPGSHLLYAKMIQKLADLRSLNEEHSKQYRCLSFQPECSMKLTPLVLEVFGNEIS
Bile acid receptor (Homo sapiens), sequence (Q96RI1 whole entry, looked up): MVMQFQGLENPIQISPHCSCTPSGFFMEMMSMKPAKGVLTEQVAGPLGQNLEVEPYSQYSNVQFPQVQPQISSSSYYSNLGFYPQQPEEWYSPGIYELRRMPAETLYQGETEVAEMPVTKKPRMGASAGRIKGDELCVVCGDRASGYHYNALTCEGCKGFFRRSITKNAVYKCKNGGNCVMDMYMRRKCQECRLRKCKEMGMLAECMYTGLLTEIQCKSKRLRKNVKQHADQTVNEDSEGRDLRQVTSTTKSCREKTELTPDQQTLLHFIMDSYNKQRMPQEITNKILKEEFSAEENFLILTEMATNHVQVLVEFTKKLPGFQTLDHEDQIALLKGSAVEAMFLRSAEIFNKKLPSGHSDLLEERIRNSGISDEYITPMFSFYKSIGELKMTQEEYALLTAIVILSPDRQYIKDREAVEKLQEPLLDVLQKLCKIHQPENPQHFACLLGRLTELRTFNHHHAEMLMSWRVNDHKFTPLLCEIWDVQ
Peroxisome proliferator-activated receptor delta (Homo sapiens), sequence (Q03181 whole entry, looked up): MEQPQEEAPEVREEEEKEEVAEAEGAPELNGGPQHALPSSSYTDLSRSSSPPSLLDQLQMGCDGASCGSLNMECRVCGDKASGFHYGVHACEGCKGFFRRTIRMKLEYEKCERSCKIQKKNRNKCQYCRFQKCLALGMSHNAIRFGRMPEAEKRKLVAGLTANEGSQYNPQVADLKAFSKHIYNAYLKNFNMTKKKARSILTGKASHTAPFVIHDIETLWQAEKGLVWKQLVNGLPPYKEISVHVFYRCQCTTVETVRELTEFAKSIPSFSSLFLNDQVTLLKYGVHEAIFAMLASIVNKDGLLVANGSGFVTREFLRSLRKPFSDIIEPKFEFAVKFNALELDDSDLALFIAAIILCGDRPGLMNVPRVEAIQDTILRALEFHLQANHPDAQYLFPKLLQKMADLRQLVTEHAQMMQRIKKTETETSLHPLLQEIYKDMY

Cc1ccccc1[N+](=O)[O-]
not listed: [18] | [19] | [20]
inactive: all other assays above

Nc1cccnc1
not listed: [4] | [7] | [9]
inactive: all other assays above

NCc1cccnc1
not listed: [4] | [9]
inactive: all other assays above

COc1ccc(C=O)cc1
not listed: [4] | [9] | [19] | [20]
inactive: all other assays above

O=C(O)CC[N+](=O)[O-]
not listed: [6] | [9] | [19] | [20]
inactive: all other assays above

CNC(=O)N(C)c1nnc(C(C)(C)C)s1
not listed: [4] | [19] | [20]
inactive: all other assays above

Nc1ccc(Cl)c(Cl)c1
not listed: [4] | [9] | [19] | [20]
inactive: all other assays above

c1ccc(NNc2ccccc2)cc1
not listed: [4] | [9]
inactive: all other assays above
